Molecules are shown by their SMILES. The whole screen tested about 360,000 compounds, of which about 10,000 (2.8%) were called active. Roughly 4% stayed inconclusive and do not appear here. The sample as a whole holds a higher share of actives than the screen did. A number with no mark means an inactive call. The call rests on the fitted dose curve; in most records, active means well fitted inhibition curve with a large enough effect; inconclusive means small, poorly fitted or top-dose-only effect; inactive means flat fitted curve, though single readings scatter.
On the % scale 0 is the no-effect control and ±100 the full control effect; potency means the concentration at half of the fitted maximal effect.

Chain of Serine/threonine-protein kinase PLK1 (Homo sapiens) (P53350 whole entry, looked up, the tested form may be a part): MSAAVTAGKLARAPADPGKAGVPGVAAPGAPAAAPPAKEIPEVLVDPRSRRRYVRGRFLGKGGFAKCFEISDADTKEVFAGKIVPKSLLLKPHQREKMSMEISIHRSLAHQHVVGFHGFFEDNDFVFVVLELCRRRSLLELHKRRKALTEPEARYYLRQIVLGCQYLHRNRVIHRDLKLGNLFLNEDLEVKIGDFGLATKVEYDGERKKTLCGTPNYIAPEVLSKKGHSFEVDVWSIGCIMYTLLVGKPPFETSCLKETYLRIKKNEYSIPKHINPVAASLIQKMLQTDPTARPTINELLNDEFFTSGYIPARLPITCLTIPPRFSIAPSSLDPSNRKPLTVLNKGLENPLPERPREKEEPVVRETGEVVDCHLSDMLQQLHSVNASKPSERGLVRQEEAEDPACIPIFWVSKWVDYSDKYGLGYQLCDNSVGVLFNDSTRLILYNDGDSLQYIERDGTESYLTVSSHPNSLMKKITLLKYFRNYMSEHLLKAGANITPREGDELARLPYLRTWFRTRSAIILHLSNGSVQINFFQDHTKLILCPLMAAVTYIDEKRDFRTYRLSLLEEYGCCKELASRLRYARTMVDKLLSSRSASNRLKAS

The assay concerns the target Serine/threonine-protein kinase PLK1 (Homo sapiens) (UniProt P53350). The assay is described as follows: qHTS for Inhibitors of PLK1-PDB (polo-like kinase 1 - polo-box domain): Primary Screen. Further: nearly all actives have a fitted effect of over 65% in size. On max response, negative = inhibition: series mostly up to about 57 µM. The conditions noted are these: Plk1 PBD binding of FITC phosphopeptide, fluorescence polarization. (Quantitative high-throughput screening tests each substance at several concentrations.)
As to `OC(CNC1CCCCC1)c1ccccc1` (centres undefined), the max response, negative = inhibition was -2.72%.

On to `O=c1[nH]c(O)c(C=Nc2cc(F)cc(F)c2)c(=O)[nH]1`, for which the max response, negative = inhibition is -3.46%.

Consider `C=CC12CN(C)[C@@H]3C4CO[C@H](C[C@H]41)[C@]1(C(=O)Nc4ccccc41)[C@@H]32` (some centres undefined), for which the max response, negative = inhibition is -7.71%.

For the molecule `O=c1c2ccccc2nc(CBr)n1-c1ccc(Cl)cc1`, the max response, negative = inhibition was -5.73%.

Consider `CCCCCCCCCCCCn1ccc(=N)cc1`, for which the max response, negative = inhibition was -4.33%.

On to `CC(C)N(CC#CCC1(O)c2ccccc2-c2ccccc21)C(C)C`, for which the max response, negative = inhibition is 4.02%.

Consider `O=C1NCN(c2ccccc2)C12CCN(C(c1cccs1)c1nnnn1C1CCCCC1)CC2` (centres undefined), for which the max response, negative = inhibition is -2.86%.

`O=C(COc1ccc2ccccc2c1)N1CCN(Cc2ccncc2)CC1`: the max response, negative = inhibition was -21.6%.

In the case of `CN(C)C(=O)Oc1cc(=O)n2c3c(cccc13)CCC2`, the max response, negative = inhibition was -13.7%.

`CCOC(=O)C1CN(C)CCC1=O` (centres undefined): the max response, negative = inhibition is -5.51%.

Take `CN(C)CC1Oc2ccccc2OC1(O)c1ccccc1` (centres undefined): the Potency was 5.32 µM (active).

For `CC(=NCc1ccc2c(c1)OCO2)c1c(O)[nH]c(=O)[nH]c1=O`, the max response, negative = inhibition was -14.7%.

As for `Cn1c(C(=O)N2CCC(C(=O)N3CCC4(CC3)OCCO4)CC2)cc2sccc21`, the max response, negative = inhibition is -6.93%.

In the case of `COc1ccc(CCn2c(O)c(C=NCCCn3ccnc3)c(=O)[nH]c2=O)cc1OC`, the max response, negative = inhibition was -4.17%.

Regarding `CC(C)c1ccc(OCC(=O)N2CCN(C)CC2)c(Br)c1`, the max response, negative = inhibition is -13.2%.

As for `O=C(NC(c1ccc(Cl)cc1)P(=O)(Oc1ccccc1)Oc1ccccc1)OCc1ccccc1` (centres undefined), the max response, negative = inhibition is 0.141%.

With `CCC1(C)CC(CCNCc2ccc(N(C)C)cc2)(c2ccc(F)cc2)CCO1` (centres undefined), the max response, negative = inhibition was -1.51%.

For `Cc1cc(C)c2c(c1)NP(=S)(c1ccccc1)N2` (centres undefined), the max response, negative = inhibition is -17.9%.

As to `CCN(CC)C(=O)Oc1ccc(OC(=O)N(CC)CC)cc1`, the Potency was 16.8 µM (active).

Regarding `O=C(NC(=S)N1C[C@H]2C[C@H](C1)c1cccc(=O)n1C2)c1ccc(F)cc1`, the max response, negative = inhibition was -8.97%.

`COc1ccc(-n2c(O)c(C(C)=Nc3ccc4c(c3)CCC4)c(=O)[nH]c2=O)cc1`: the max response, negative = inhibition was 2.28%.

As to `CC/C(=N\NC(=O)c1ccccc1O)c1c(O)n(Cc2ccccc2)c(=O)[nH]c1=O`, the Potency was 16.8 µM (active).

Regarding `COc1ccccc1NC(=O)N1C[C@@H]2C[C@@H](C1)c1cccc(=O)n1C2`, the max response, negative = inhibition is -7.73%.

Take `N#CC1=C(N)Oc2c(c(=O)oc3ccccc23)C1c1ccccc1OC(=O)c1cccs1` (centres undefined): the max response, negative = inhibition is -2.78%.

Turning to `CC(=NCC1CCCO1)c1c(O)n(-c2ccccc2)c(=O)[nH]c1=O` (centres undefined), the max response, negative = inhibition was -9.8%.

In the case of `O=c1c2ccccc2nc(-c2ccc(Cl)cc2Cl)n1-c1ccncc1`, the max response, negative = inhibition was -3.78%.

With `COc1ccccc1CN1CCN(C(=O)Cc2ccccc2)CC1`, the max response, negative = inhibition was 3.36%.

On to `CCc1nc2ccccc2c(=O)n1-c1cccc(OC)c1`, for which the max response, negative = inhibition is -4.27%.

On to `COc1ccc(-c2nn(CCC#N)cc2C(=O)O)cc1`, for which the max response, negative = inhibition was -2.51%.

Regarding `O=C(O)CCn1cc(C=C2C(=O)NC(=S)NC2=O)c(-c2cccc(Br)c2)n1`, the Potency is 4.74 µM (active).

`O=C(Nc1cccc(OC(=O)N2CCCCC2)c1)N1CCOCC1`: the max response, negative = inhibition is -15.9%.

As for `C[C@]12CCCCC1=CC(=O)C1C2CC[C@@]2(C)C1C[C@@H](F)[C@@H]2O` (some centres undefined), the max response, negative = inhibition is 2.07%.

`O=C(NCC1=C(c2ccc3ccccc3c2)C[C@@H]2CC[C@H]1N2Cc1ccco1)c1cccs1`: the max response, negative = inhibition was -9.52%.

Regarding `OC1/C(=C/c2ccc(C(F)(F)F)cc2)N2CCC1CC2` (centres undefined), the max response, negative = inhibition was 3.89%.

With `Cc1ccc2c(c1)=C/C(=C\c1c(O)[nH]c(=O)[nH]c1=O)C(=O)N=2`, the Potency is 11.9 µM (active).

On to `O=C(O)COc1ccccc1/C=C1\C(=O)NC(=O)N(CCC2=CCCCC2)C1=O`, for which the Potency was 11.9 µM (active).

Take `CC(=O)c1ccc(OC(NC(=O)Cc2ccccc2)C(Cl)(Cl)Cl)cc1` (centres undefined): the Potency is 13.4 µM (active).

In the case of `O=C(CCCn1c(=O)[nH]c2cc(Cl)ccc2c1=O)N1CCC2(CC1)OCCO2`, the max response, negative = inhibition was -6.33%.

Consider `Nc1ccc([N+](=O)[O-])cc1`, for which the max response, negative = inhibition was -16%.

Turning to `CCOc1ccc(C2SCC(=O)Nc3c2c(C)nn3C2CCOC(C)(C)C2)cc1` (centres undefined), the max response, negative = inhibition is -3.25%.

Turning to `COc1ccc(C(=O)C2CCCN(Cc3ccc(C)s3)C2)cc1OC` (centres undefined), the max response, negative = inhibition is -12.4%.

`CCOC(=O)c1cccc(C2=C(CNC(=O)c3ccncc3)[C@H]3CC[C@@H](C2)N3Cc2ccccc2)c1`: the max response, negative = inhibition was -3.52%.

Consider `COP(=O)(NS(=O)(=O)c1ccccc1)OC`, for which the max response, negative = inhibition was -7.79%.

On to `C[N+]1(C)CCOC(O)(c2ccc(-c3ccc(C4(O)C[N+](C)(C)CCO4)cc3)cc2)C1` (centres undefined), for which the max response, negative = inhibition is -17.9%.

For the molecule `O=c1[nH]c2ccccc2n1C1CCN(C(c2ccnc3ccccc23)c2nnnn2Cc2ccccc2)CC1` (centres undefined), the max response, negative = inhibition was 3%.

Consider `CN1CCN(C(=O)COc2ccc(C(C)(C)C)cc2Br)CC1`, for which the max response, negative = inhibition was -4.1%.

`COCc1cc(OC(=O)N(C)C)nc(-c2ccc(C)c(Cl)c2)n1`: the max response, negative = inhibition was -4.36%.

On to `COc1cccc(C(c2nnnn2-c2ccc3c(c2)OCCO3)N2CCC3(CC2)C(=O)NCN3c2ccccc2)c1OC` (centres undefined), for which the max response, negative = inhibition is -7.89%.

Turning to `COc1cccc(N2C(=O)NC(=O)/C(=C\c3cn(C)c4ccccc34)C2=O)c1`, the Potency is 9.47 µM (active).

Consider `COC(=O)C1=C(c2ccc(-c3ccccc3)c(F)c2)C[C@@H]2CC[C@H]1N2C(=O)NCc1ccc(F)cc1`, for which the max response, negative = inhibition is -10.9%.

As to `COC(=O)C1=C(c2ccc(OCc3ccccc3)cc2)C[C@@H]2CC[C@H]1N2C(=O)NCc1cccc(F)c1`, the max response, negative = inhibition is -7.41%.

Consider `O=c1c2ccccc2[nH]c(=S)n1-c1cccc(Cl)c1`, for which the max response, negative = inhibition is -18.6%.

As for `CCc1cccc2c(C#N)cn(CC(=O)N3CCOCC3)c12`, the max response, negative = inhibition was -5.32%.

Consider `CC(=O)Nc1ccccc1C(=O)OCC(=O)c1cccc2ccccc12`, for which the max response, negative = inhibition was -5.92%.

The values are drawn from PubChem BioAssay AID720504 (National Center for Advancing Translational Sciences (NCATS), 2013).
